Results on 33 compounds are retold here after PubChem BioAssay (EPA / NIEHS).

Inconclusive results are not listed. The source made the active and inactive calls. The calls were made as follows: active = hit-call score of the fitted dose curve at least 0.9, where 1 is the maximum; inconclusive = response in the unintended direction; inactive = score below 0.9.

Cellular tumor antigen p53 (Homo sapiens), sequence (P04637 whole entry, looked up): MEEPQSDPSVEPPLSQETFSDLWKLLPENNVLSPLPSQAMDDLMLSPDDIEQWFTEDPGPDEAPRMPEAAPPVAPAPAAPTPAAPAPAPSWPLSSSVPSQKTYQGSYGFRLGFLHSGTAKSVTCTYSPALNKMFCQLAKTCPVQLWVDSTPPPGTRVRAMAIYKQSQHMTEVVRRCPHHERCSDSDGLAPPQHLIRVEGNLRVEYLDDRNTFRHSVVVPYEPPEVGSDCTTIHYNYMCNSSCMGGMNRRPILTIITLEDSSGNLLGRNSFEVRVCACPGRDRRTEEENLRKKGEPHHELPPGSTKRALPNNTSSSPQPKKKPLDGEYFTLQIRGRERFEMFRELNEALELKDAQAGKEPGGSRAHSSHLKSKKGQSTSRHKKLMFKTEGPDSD

System in the first assay: not listed separately
Kind of assay: TOX21_p53_BLA_p4_viability: Viability Assessment in the Tox21 HCT-116 p53 Agonism Beta-lactamase Assay, Phase 4 (AID 2283597).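 Also: hits lower the luminescence signal meaning cytotoxicity.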 The method, boiled down: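 Readout: ATP luminescence (CellTiter-Glo), measured 30 min after reagent addition at RT. The reagent followed a 2 h CCF4-AM incubation, and the cells had been exposed to compound for 16 h at 37C.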
With `Cc1c(C(C)C)c(=O)n(-c2ccccc2)n1C`, the compound was classed as inactive.

Consider `CN(C)c1ccc(/C=C/c2ccc([N+](=O)[O-])cc2)cc1`, for which the result was inactive.

`CC(=O)O[C@H]1C[C@@]2(C)[C@@H](C[C@@H](O)[C@H]3[C@@]4(C)CC[C@@H](O)[C@@H](C)[C@@H]4CC[C@@]32C)/C1=C(\CCC=C(C)C)C(=O)O`: the call was inactive.

In the case of `OCC=CCO`, the result was inactive.

For `c1ccc2cc(C3=NCCN3)ccc2c1`, the result was inactive.

As to `CC(=O)OCC(=O)[C@@]1(O)[C@H](OC(C)=O)C[C@H]2[C@@H]3CCC4=CC(=O)C=C[C@]4(C)[C@@]3(F)[C@@H](O)C[C@@]21C`, the compound was classed as inactive.

Take `Cc1nc2n(c(=O)c1CCN1CCC(c3noc4cc(F)ccc34)CC1)CCCC2`: the result was inactive.

For the compound `CC(C)(C)C1(CCc2ccc(Cl)cc2)CO1` (stereo not given), the call was inactive.

`CN=C(N)NC(=O)Nc1c(C)cccc1C`: the result was inactive.

Take `CC(C)SCc1ccco1`: the compound was called inactive.

Consider `CN(C)CCOC(c1ccc(Cl)cc1)c1ccccn1` (stereo not given), for which the compound was classed as inactive.

As for `O=Cc1ccc(Cl)c(Cl)c1`, the outcome was inactive.

As to `CO/N=C(\C(=O)N[C@@H]1C(=O)N2C(C(=O)[O-])=C(C[n+]3ccc(N)n3CCO)CS[C@H]12)c1csc(N)n1`, the call was inactive.

On to `CN=C(NC#N)NCCSCc1csc(N=C(N)N)n1`, for which the compound was classed as inactive.

Take `O=C(O)[C@@H]1C[C@H](CP(=O)(O)O)CCN1`: the compound was classed as inactive.

A word on the AC50: it is the midpoint of the concentration-response curve, whichever way the signal moves. For `Oc1ccc(C2(c3ccc(O)cc3)CC3CC2C2CCCC32)cc1` (stereo not given), the AC50 is 55.4 µM (active).

Consider `CC1(C)CC(OC(=O)CCCCCCCCC(=O)OC2CC(C)(C)NC(C)(C)C2)CC(C)(C)N1`, for which the compound was called inactive.

Consider `CO/N=C(\C(=O)N[C@@H]1C(=O)N2C(C(=O)O)=C(CSC(=O)c3ccco3)CS[C@H]12)c1csc(N)n1`, for which the compound was classed as inactive.

For `CCC(=O)OC/C=C/c1ccccc1`, the result was inactive.

In the case of `O=C(O)CCC(=O)c1ccc(-c2ccccc2)cc1`, the call was inactive.

As to `Oc1cc(O)c2c(c1)O[C@H](c1ccc(O)c(O)c1)[C@H](O)C2`, the compound was classed as inactive.

`C[N+](C)(C)CCOC(=O)CCC(=O)OCC[N+](C)(C)C`: the outcome was inactive.

A further assay has as its target Cellular tumor antigen p53 (Homo sapiens) (UniProt P04637). Kind of assay: TOX21_p53_BLA_p5_ratio: Tox21 HCT-116 p53 Agonism Beta-lactamase Assay, Ratio, Phase 5 (AID 2283599). In short, it runs like this:
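HCT-116 p53-bla cells (4000/well) plated 5 h, dosed with compound (217-fold DMSO dilution) for 16 h at 37 C; CCF4-AM substrate 2 h at room temperature. Activity is the 460/530 nm emission ratio (405 nm excitation), fitted in gain-of-signal direction versus DMSO.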
As to `Cc1c(C(C)C)c(=O)n(-c2ccccc2)n1C`, the outcome was inactive.

On to `CC(=O)O[C@H]1C[C@@]2(C)[C@@H](C[C@@H](O)[C@H]3[C@@]4(C)CC[C@@H](O)[C@@H](C)[C@@H]4CC[C@@]32C)/C1=C(\CCC=C(C)C)C(=O)O`, for which the outcome was inactive.

Take `OCC=CCO`: the outcome was inactive.

As to `c1ccc2cc(C3=NCCN3)ccc2c1`, the outcome was inactive.

Take `CC(C)(C)C1(CCc2ccc(Cl)cc2)CO1` (stereo not given): the outcome was inactive.

As to `CC(C)SCc1ccco1`, the result was inactive.

For the compound `CN(C)CCOC(c1ccc(Cl)cc1)c1ccccn1` (stereo not given), the outcome was inactive.

With `CO/N=C(\C(=O)N[C@@H]1C(=O)N2C(C(=O)[O-])=C(C[n+]3ccc(N)n3CCO)CS[C@H]12)c1csc(N)n1`, the outcome was inactive.

With `CN=C(NC#N)NCCSCc1csc(N=C(N)N)n1`, the result was inactive.

As for `O=C(O)[C@@H]1C[C@H](CP(=O)(O)O)CCN1`, the result was inactive.

As for `CO/N=C(\C(=O)N[C@@H]1C(=O)N2C(C(=O)O)=C(CSC(=O)c3ccco3)CS[C@H]12)c1csc(N)n1`, the result was inactive.

In the case of `CCC(=O)OC/C=C/c1ccccc1`, the result was inactive.

As for `O=C(O)CCC(=O)c1ccc(-c2ccccc2)cc1`, the result was inactive.

As for `Oc1cc(O)c2c(c1)O[C@H](c1ccc(O)c(O)c1)[C@H](O)C2`, the result was inactive.

Regarding `C[N+](C)(C)CCOC(=O)CCC(=O)OCC[N+](C)(C)C`, the result was inactive.

System in the next assay: not listed separately
Kind of assay: TOX21_p53_BLA_p5_viability: Viability Assessment in the Tox21 HCT-116 p53 Agonism Beta-lactamase Assay, Phase 5 (AID 2283600). In short, it runs like this:
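Workflow: seed 4000 cells per well, wait 5 h, add compounds (DMSO, 217-fold dilution), incubate 16 h, load CCF4-AM 2 h, add CellTiter-Glo, read luminescence after 30 min.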
Consider `Cc1c(C(C)C)c(=O)n(-c2ccccc2)n1C`, for which the compound was classed as inactive.

On to `COc1ccccc1N1CCN(CCCCNC(=O)c2ccc(-c3ccc(C(C)=O)cc3)cc2)CC1`, for which the outcome was inactive.

As for `CC(=O)O[C@H]1C[C@@]2(C)[C@@H](C[C@@H](O)[C@H]3[C@@]4(C)CC[C@@H](O)[C@@H](C)[C@@H]4CC[C@@]32C)/C1=C(\CCC=C(C)C)C(=O)O`, the result was inactive.

On to `O=C1c2ccccc2S(=O)(=O)N1CCCCN1CCN(c2ncccn2)CC1`, for which the compound was classed as inactive.

With `CN(C)CCCNCCC#N`, the result was inactive.

In the case of `COc1cc(-c2ccc(=O)[nH]n2)ccc1OC(F)F`, the call was inactive.

`CC(C)(C)C1(CCc2ccc(Cl)cc2)CO1` (stereo not given): the compound was classed as inactive.

As to `C1C[C@@H]2[C@H]3CC[C@H](C3)[C@@H]2C1`, the compound was called inactive.

`C/C(=N\O)c1ccc(OCC(=O)N2CCCCC2)cc1`: the result was inactive.

In the case of `CO/N=C(\C(=O)N[C@@H]1C(=O)N2C(C(=O)[O-])=C(C[n+]3ccc(N)n3CCO)CS[C@H]12)c1csc(N)n1`, the compound was called inactive.

`O=C1c2ccccc2C(=O)C1c1ccc(Br)cc1`: the compound was called inactive.

With `CO/N=C(\C(=O)N[C@@H]1C(=O)N2C(C(=O)O)=C(CSC(=O)c3ccco3)CS[C@H]12)c1csc(N)n1`, the outcome was inactive.

With `c1ccc2cc3c4ccccc4c4ccccc4c3cc2c1`, the result was inactive.

Take `CCC(N)(CO)CO`: the call was inactive.

On to `C=CCCC=C`, for which the result was inactive.

For `COc1ccc(C2C(=O)c3ccccc3C2=O)cc1`, the result was inactive.

As for `O=C(O)CCC(=O)c1ccc(-c2ccccc2)cc1`, the call was inactive.

For `Oc1cc(O)c2c(c1)O[C@H](c1ccc(O)c(O)c1)[C@H](O)C2`, the call was inactive.
